Test results taken from the supplement of paper PMC12494721.
Where a name gives a salt, the structure may show the parent alone.

Columns and labels:
Settings in all cases: incubation time: 27 h, anaerobic, 37 °C;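 for the amine columns active = adjusted P below 0.05 in both replicates with a change the same way and a mean fold change under 0.8 or over 1.25; inactive = the rest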
[1] = tested on: Clostridium sporogenes DSM 1664; experiment: growth (OD595) fold change vs plate DMSO controls (fold change (ratio)); higher = more growth
In short: (§1)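 Anaerobic mGAM cultures in 96-well plates were grown for 27 h at 37 °C, and absorbance was then read at 595 nm. After blank and compound background correction with 20 µM compound solutions in water, a calibration factor of 5 gave OD. Growth is the fold change relative to the median of each plate's DMSO controls. Values are means of 2 biological replicates, with fold changes above 1.5 set to NA.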

Escherichia coli IAI1 [2] = experiment: as above
In short: as §1

[3] = tested on: Klebsiella aerogenes DSM 30053; experiment: as above
In short: as §1

[4] = tested on: Ruminococcus gnavus DSM 108212; experiment: as above
In short: as §1

[5] = tested on: Klebsiella aerogenes DSM 30053; experiment: fold change of Histamine concentration vs plate DMSO controls (fold change (ratio)); higher = more amine produced, active = hit call of the paper (significant change in both replicates, either direction)
In short: (§2)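 In 80 µL wells, cultures of four gut bacterial strains in mGAM started at OD 0.1 before a 1:1 dilution and grew anaerobically at 37 °C for 27 h. Compounds were added to 20 µM final, except sweeteners at 50 µM final. After extraction of whole cultures with cold acetonitrile/methanol plus 0.1% formic acid and centrifugation, amines were measured by LC–triple-quadrupole MS in dynamic MRM mode against external calibration curves, with within-batch drift correction. Values give fold change over DMSO controls on the same plate, averaged across 2 biological replicates.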

[6] = tested on: Clostridium sporogenes DSM 1664; experiment: fold change of Tryptamine concentration vs plate DMSO controls (fold change (ratio)); higher = more amine produced, active = hit call of the paper (significant change in both replicates, either direction)
In short: as §2

[7] = tested on: Ruminococcus gnavus DSM 108212; experiment: as above
In short: as §2

Escherichia coli IAI1 [8] = experiment: fold change of Putrescine concentration vs plate DMSO controls (fold change (ratio)); higher = more amine produced, active = hit call of the paper (significant change in both replicates, either direction)
In short: as §2

[9] = tested on: Klebsiella aerogenes DSM 30053; experiment: as above
In short: as §2

Escherichia coli IAI1 [10] = experiment: fold change of Cadaverine concentration vs plate DMSO controls (fold change (ratio)); higher = more amine produced, active = hit call of the paper (significant change in both replicates, either direction)
In short: as §2

[11] = tested on: Klebsiella aerogenes DSM 30053; experiment: as above
In short: as §2

[12] = tested on: Ruminococcus gnavus DSM 108212; experiment: fold change of 2-Phenylethylamine concentration vs plate DMSO controls (fold change (ratio)); higher = more amine produced, active = hit call of the paper (significant change in both replicates, either direction)
In short: as §2

| SMILES | growth [1] | growth (Escherichia coli IAI1 [2]) | growth [3] | growth [4] | fold change of Histamine concentration [5] | fold change of Tryptamine concentration [6] | fold change of Tryptamine concentration [7] | fold change of Putrescine concentration (Escherichia coli IAI1 [8]) | fold change of Putrescine concentration [9] | fold change of Cadaverine concentration (Escherichia coli IAI1 [10]) | fold change of Cadaverine concentration [11] | fold change of 2-Phenylethylamine concentration [12] |
| --- | --- | --- | --- | --- | --- | --- | --- | --- | --- | --- | --- | --- |
| CCOc1ccc(Cc2nccc3cc(OCC)c(OCC)cc23)cc1OCC [Ethaverine hydrochloride] (20 µM) | 0.848 | 0.99 | 0.954 | 1.05 | 1 (inactive) | 0.945 (inactive) | 0.935 (inactive) | 1.05 (inactive) | 1.01 (inactive) | 1.03 (inactive) | 0.982 (inactive) | 0.895 (inactive) |
| Cc1c(NC(=O)c2cccnc2)c(=O)n(-c2ccccc2)n1C [Nifenazone] (20 µM) | 0.595 | 0.988 | 1.03 | 0.857 | 0.926 (inactive) | 0.135 (active) | 1.02 (inactive) | 0.723 (active) | 0.978 (inactive) | 0.865 (inactive) | 1 (inactive) | 1.03 (inactive) |
| COc1cc(NS(=O)(=O)c2ccc(N)cc2)nc(OC)n1 [Sulfadimethoxine] (20 µM) | 0.79 | 0.992 | 1.1 | 1.01 | 0.891 (inactive) | 1.05 (inactive) | 1.29 (active) | 0.887 (inactive) | 0.946 (inactive) | 0.888 (inactive) | 1.03 (inactive) | 1.53 (active) |
| CC[C@H]1OC(=O)[C@H](C)[C@@H](O[C@H]2C[C@@](C)(OC)[C@@H](O)[C@H](C)O2)[C@H](C)[C@@H](O[C@@H]2O[C@H](C)C[C@H](N(C)C)[C@H]2O)[C@](C)(O)C[C@@H](C)C(=O)[C@H](C)[C@@H](O)[C@]1(C)O [Erythromycin] (20 µM) | 0.0078 | 0.762 | 1.16 | 0.129 | 0.3 (inactive) | 0.0554 (active) | 0.144 (active) | 0.459 (inactive) | 0.936 (inactive) | 0.942 (inactive) | 1.07 (inactive) | 0.137 (active) |
| CCCCOc1cc(C(=O)OCCN(CC)CC)ccc1N [Benoxinate hydrochloride] (20 µM) | 1.06 | 0.951 | 0.988 | 1.01 | 1.05 (inactive) | 0.997 (inactive) | 1.04 (inactive) | 0.973 (inactive) | 1.01 (inactive) | 0.978 (inactive) | 0.998 (inactive) | 1.04 (inactive) |
| CCCN(CCC)C(=O)C(CCC(=O)O)NC(=O)c1ccccc1 (stereo not drawn) [Proglumide] (20 µM) | 0.898 | 1.36 | 1.01 | 0.78 | 0.906 (inactive) | 1.44 (active) | 1.06 (inactive) | 1.31 (active) | 0.919 (inactive) | 0.929 (inactive) | 1.01 (inactive) | 1.11 (inactive) |
| CN1C(=O)OC(C)(C)C1=O [Trimethadione] (20 µM) | 1 | 1.03 | 1.01 | 1.27 | 0.977 (inactive) | 0.924 (inactive) | 0.948 (inactive) | 1.02 (inactive) | 0.987 (inactive) | 0.991 (inactive) | 0.999 (inactive) | 0.919 (inactive) |
| O=C(CO)[C@@H](O)[C@@H](O)[C@H](O)CO [D-Tagatose] (50 µM) | 0.957 | 1.01 | 1.03 | 0.984 | 0.943 (inactive) | 0.991 (inactive) | 0.995 (inactive) | 1.03 (inactive) | 1.02 (inactive) | 1.07 (inactive) | 1.03 (inactive) | 0.992 (inactive) |
| CN1CCN(C(c2ccccc2)c2ccc(Cl)cc2)CC1 (stereo not drawn) [Chlorcyclizine hydrochloride] (20 µM) | 1.15 | 1.16 | 0.997 | 0.999 | 1.09 (inactive) | 0.979 (inactive) | 0.89 (inactive) | 1.14 (inactive) | 1 (inactive) | 0.889 (inactive) | 0.981 (inactive) | 0.919 (inactive) |
| COCC(=O)Nc1c(I)c(C(=O)NCC(O)CO)c(I)c(C(=O)N(C)CC(O)CO)c1I (stereo not drawn) [Iopromide] (20 µM) | 1.27 | 1.02 | 1.06 | 1.02 | 1.01 (inactive) | 1.01 (inactive) | 1.11 (inactive) | 1.09 (inactive) | 0.975 (inactive) | 0.989 (inactive) | 1.02 (inactive) | 1.15 (inactive) |
| Clc1ccc(CO/N=C(\Cn2ccnc2)c2ccc(Cl)cc2Cl)c(Cl)c1 [Oxiconazole nitrate] (20 µM) | 0.912 | 0.995 | 0.981 | 0.321 | 1.02 (inactive) | 0.91 (inactive) | 0.351 (active) | 1.04 (inactive) | 1.05 (inactive) | 1.03 (inactive) | 1.07 (inactive) | 0.629 (inactive) |
| Nc1ccc(S(=O)(=O)Nc2ccccn2)cc1 [Sulfapyridine] (20 µM) | 0.891 | 1.06 | 1.04 | 1.03 | 1.05 (inactive) | 0.998 (inactive) | 1.02 (inactive) | 1.01 (inactive) | 1 (inactive) | 0.955 (inactive) | 0.994 (inactive) | 1.03 (inactive) |
| NC(=O)c1cnccn1 [Pyrazinamide] (20 µM) | 0.992 | 1.04 | 1 | 1.12 | 0.957 (inactive) | 1.04 (inactive) | 0.958 (inactive) | 1.01 (inactive) | 1 (inactive) | 0.98 (inactive) | 1.01 (inactive) | 0.906 (inactive) |
| CCN(CCO)CCCC(C)Nc1ccnc2cc(Cl)ccc12 (stereo not drawn) [Hydroxychloroquine sulfate] (20 µM) | 1.08 | 0.955 | 0.95 | 0.855 | 1.09 (inactive) | 0.967 (inactive) | 0.991 (inactive) | 0.915 (inactive) | 1.04 (inactive) | 0.999 (inactive) | 0.982 (inactive) | 1.02 (inactive) |
| CCCCNc1ccc(C(=O)OCCOCCOCCOCCOCCOCCOCCOCCOCCOC)cc1 [Benzonatate] (20 µM) | 0.953 | 1.03 | 1.04 | 0.922 | 0.929 (inactive) | 0.96 (inactive) | 0.971 (inactive) | 1 (inactive) | 0.995 (inactive) | 1.04 (inactive) | 1.01 (inactive) | 0.936 (inactive) |
| S=C([S-])NCCNC(=S)[S-].S=C([S-])NCCNC(=S)[S-].[Mn+2].[Zn+2] (20 µM) | 0.889 | 0.959 | 0.994 | 1.01 | 0.985 (inactive) | 1.14 (inactive) | 1.12 (inactive) | 1.02 (inactive) | 0.852 (inactive) | 0.85 (inactive) | 1.07 (inactive) | 1.21 (inactive) |
| CCOCC(O)COc1ccc(NC(=O)CC[S+](C)C)cc1 (stereo not drawn) [Suplatast Tosylate] (20 µM) | 0.999 | 1.04 | 0.988 | 1 | 1.03 (inactive) | 1.01 (inactive) | 0.978 (inactive) | 1.04 (inactive) | 1.02 (inactive) | 0.989 (inactive) | 0.991 (inactive) | 0.909 (inactive) |
| C[C@H]1[C@@H](O)O[C@@H]2O[C@@]3(C)CC[C@H]4[C@H](C)CC[C@@H]1[C@@]24OO3 [Artenimol] (20 µM) | 1.03 | 1.03 | 0.982 | 1.04 | 1.01 (inactive) | 0.991 (inactive) | 1.01 (inactive) | 1.02 (inactive) | 1.01 (inactive) | 1.02 (inactive) | 1.01 (inactive) | 0.965 (inactive) |
| Nc1nc(=O)[nH]cc1F [Flucytosine] (20 µM) | 1.01 | 0.897 | 0.986 | 1.03 | 1.07 (inactive) | 0.924 (inactive) | 0.987 (inactive) | 0.875 (inactive) | 1.02 (inactive) | 0.968 (inactive) | 0.979 (inactive) | 1.01 (inactive) |
| C#C[C@]1(O)CC[C@H]2[C@@H]3CCc4cc(OC)ccc4[C@H]3CC[C@@]21C [Mestranol] (20 µM) | 0.992 | 0.999 | 1.09 | 1.14 | 0.93 (inactive) | 1.04 (inactive) | 0.893 (inactive) | 0.949 (inactive) | 1.01 (inactive) | 1.01 (inactive) | 1.01 (inactive) | 0.831 (inactive) |
| Clc1ccc(C(Cn2ccnc2)OCc2csc3c(Cl)cccc23)c(Cl)c1 (stereo not drawn) [Sertaconazole nitrate] (20 µM) | 0.896 | 1.1 | 0.993 | 0.501 | 0.978 (inactive) | 1.12 (inactive) | 0.435 (active) | 1.08 (inactive) | 0.954 (inactive) | 0.973 (inactive) | 1.03 (inactive) | 0.591 (inactive) |
| CCCN(CCC)CCc1cccc2c1CC(=O)N2 [Ropinirole hydrochloride] (20 µM) | 1.07 | 0.95 | 0.961 | 1.02 | 1.08 (inactive) | 1 (inactive) | 1 (inactive) | 0.952 (inactive) | 1.02 (inactive) | 0.978 (inactive) | 0.986 (inactive) | 1.02 (inactive) |
| CCc1nc(N)nc(N)c1-c1ccc(Cl)cc1 [Pyrimethamine] (20 µM) | 1.05 | 0.96 | 0.961 | 1.17 | 1.07 (inactive) | 1.01 (inactive) | 0.912 (inactive) | 0.792 (inactive) | 0.977 (inactive) | 1.32 (active) | 0.989 (inactive) | 0.819 (inactive) |
| CCCSS/C(CCO)=C(/C)N(C=O)Cc1cnc(C)nc1N [Prosultiamine] (20 µM) | 0.945 | 1.01 | 0.993 | 0.919 | 0.951 (inactive) | 1.09 (inactive) | 1.09 (inactive) | 0.949 (inactive) | 0.98 (inactive) | 0.958 (inactive) | 0.984 (inactive) | 1.16 (inactive) |
